Reference: PMC7826789 (International Journal of Molecular Sciences, 2021)

What was measured:
Settings in all cases: Compound Concentration (nM):1000
EGFR(G719S) = tested on: EGFR(G719S)
[1] = tested on: EGFR(L747-E749del, A750P)
[2] = tested on: EGFR(L747-S752del, P753S)
EGFR(L747-T751del,Sins) = tested on: EGFR(L747-T751del,Sins)
EGFR(L858R) = tested on: EGFR(L858R)
EGFR(L858R,T790M) = tested on: EGFR(L858R,T790M)
EGFR(L861Q) = tested on: EGFR(L861Q)
EGFR(S752-I759del) = tested on: EGFR(S752-I759del)
EGFR(T790M) = tested on: EGFR(T790M)
EGFR = tested on: EGFR
EIF2AK1 = tested on: EIF2AK1
EPHA1 = tested on: EPHA1
EPHA2 = tested on: EPHA2
EPHA3 = tested on: EPHA3
EPHA4 = tested on: EPHA4
EPHA5 = tested on: EPHA5
EPHA6 = tested on: EPHA6
EPHA7 = tested on: EPHA7
EPHA8 = tested on: EPHA8
EPHB1 = tested on: EPHB1
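Further: KINOMEscan scanMAX binding as percent activity remaining versus control; lower means stronger binding.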

## CC1=C(C(=O)Nc2ccc3[nH]ncc3c2)C(c2ccc(Cl)c(Cl)c2)CC(=O)N1 (centres unmarked) [GSK299115A]
EGFR(G719S)
  Percent Control: 100%
[1]
  Percent Control: 100%
[2]
  Percent Control: 97%
EGFR(L747-T751del,Sins)
  Percent Control: 100%
EGFR(L858R)
  Percent Control: 100%
EGFR(L858R,T790M)
  Percent Control: 65%
EGFR(L861Q)
  Percent Control: 86%
EGFR(S752-I759del)
  Percent Control: 89%
EGFR(T790M)
  Percent Control: 77%
EGFR
  Percent Control: 100%
EIF2AK1
  Percent Control: 100%
EPHA1
  Percent Control: 100%
EPHA2
  Percent Control: 98%
EPHA3
  Percent Control: 86%
EPHA4
  Percent Control: 96%
EPHA5
  Percent Control: 95%
EPHA6
  Percent Control: 100%
EPHA7
  Percent Control: 100%
EPHA8
  Percent Control: 100%
EPHB1
  Percent Control: 74%

## NS(=O)(=O)c1ccc(N/N=C2\C(=O)Nc3ccc(C(=O)NCc4ccncc4)cc32)cc1 [GW300657X]
EGFR(G719S)
  Percent Control: 97%
[1]
  Percent Control: 100%
[2]
  Percent Control: 90%
EGFR(L747-T751del,Sins)
  Percent Control: 81%
EGFR(L858R)
  Percent Control: 94%
EGFR(L858R,T790M)
  Percent Control: 100%
EGFR(L861Q)
  Percent Control: 91%
EGFR(S752-I759del)
  Percent Control: 98%
EGFR(T790M)
  Percent Control: 100%
EGFR
  Percent Control: 93%
EIF2AK1
  Percent Control: 100%
EPHA1
  Percent Control: 100%
EPHA2
  Percent Control: 89%
EPHA3
  Percent Control: 100%
EPHA4
  Percent Control: 88%
EPHA5
  Percent Control: 94%
EPHA6
  Percent Control: 100%
EPHA7
  Percent Control: 100%
EPHA8
  Percent Control: 99%
EPHB1
  Percent Control: 100%

## CCc1ccc(Oc2nccc(-c3c(-c4ccc(F)cc4)ncn3C3CCNCC3)n2)cc1 [SB-242719]
EGFR(G719S)
  Percent Control: 61%
[1]
  Percent Control: 48%
[2]
  Percent Control: 91%
EGFR(L747-T751del,Sins)
  Percent Control: 71%
EGFR(L858R)
  Percent Control: 49%
EGFR(L858R,T790M)
  Percent Control: 73%
EGFR(L861Q)
  Percent Control: 58%
EGFR(S752-I759del)
  Percent Control: 85%
EGFR(T790M)
  Percent Control: 52%
EGFR
  Percent Control: 48%
EIF2AK1
  Percent Control: 100%
EPHA1
  Percent Control: 94%
EPHA2
  Percent Control: 95%
EPHA3
  Percent Control: 95%
EPHA4
  Percent Control: 95%
EPHA5
  Percent Control: 100%
EPHA6
  Percent Control: 90%
EPHA7
  Percent Control: 100%
EPHA8
  Percent Control: 97%
EPHB1
  Percent Control: 100%

## Cl.O=S1CCN(Cc2ccc(-c3ccc4ncnc(Nc5ccc(OCc6ccccc6)c(F)c5)c4c3)o2)CC1 [GW576924A]
EGFR(G719S)
  Percent Control: 2.2%
[1]
  Percent Control: 1.3%
[2]
  Percent Control: 5.9%
EGFR(L747-T751del,Sins)
  Percent Control: 42%
EGFR(L858R)
  Percent Control: 0.3%
EGFR(L858R,T790M)
  Percent Control: 100%
EGFR(L861Q)
  Percent Control: 0%
EGFR(S752-I759del)
  Percent Control: 1.4%
EGFR(T790M)
  Percent Control: 46%
EGFR
  Percent Control: 0.5%
EIF2AK1
  Percent Control: 100%
EPHA1
  Percent Control: 100%
EPHA2
  Percent Control: 100%
EPHA3
  Percent Control: 100%
EPHA4
  Percent Control: 95%
EPHA5
  Percent Control: 100%
EPHA6
  Percent Control: 100%
EPHA7
  Percent Control: 100%
EPHA8
  Percent Control: 95%
EPHB1
  Percent Control: 100%

## COc1cc2ncnc(Nc3ccc4c(cnn4Cc4ccccc4)c3)c2cc1OC.Cl [GW282449A]
EGFR(G719S)
  Percent Control: 1.4%
[1]
  Percent Control: 11%
[2]
  Percent Control: 3.4%
EGFR(L747-T751del,Sins)
  Percent Control: 5.2%
EGFR(L858R)
  Percent Control: 0.9%
EGFR(L858R,T790M)
  Percent Control: 78%
EGFR(L861Q)
  Percent Control: 0%
EGFR(S752-I759del)
  Percent Control: 78%
EGFR(T790M)
  Percent Control: 7.2%
EGFR
  Percent Control: 4.4%
EIF2AK1
  Percent Control: 100%
EPHA1
  Percent Control: 100%
EPHA2
  Percent Control: 100%
EPHA3
  Percent Control: 100%
EPHA4
  Percent Control: 100%
EPHA5
  Percent Control: 100%
EPHA6
  Percent Control: 100%
EPHA7
  Percent Control: 100%
EPHA8
  Percent Control: 100%
EPHB1
  Percent Control: 100%

## NS(=O)(=O)c1ccc(Nc2ncc(-c3ccccc3)o2)cc1 [GW572399X]
EGFR(G719S)
  Percent Control: 100%
[1]
  Percent Control: 68%
[2]
  Percent Control: 100%
EGFR(L747-T751del,Sins)
  Percent Control: 100%
EGFR(L858R)
  Percent Control: 88%
EGFR(L858R,T790M)
  Percent Control: 96%
EGFR(L861Q)
  Percent Control: 100%
EGFR(S752-I759del)
  Percent Control: 100%
EGFR(T790M)
  Percent Control: 92%
EGFR
  Percent Control: 88%
EIF2AK1
  Percent Control: 100%
EPHA1
  Percent Control: 100%
EPHA2
  Percent Control: 100%
EPHA3
  Percent Control: 100%
EPHA4
  Percent Control: 97%
EPHA5
  Percent Control: 100%
EPHA6
  Percent Control: 100%
EPHA7
  Percent Control: 84%
EPHA8
  Percent Control: 81%
EPHB1
  Percent Control: 91%

## COc1cccc(-c2c[nH]c3c(N/N=C/c4ccncc4)ncnc23)c1 [GW814408X]
EGFR(G719S)
  Percent Control: 32%
[1]
  Percent Control: 18%
[2]
  Percent Control: 16%
EGFR(L747-T751del,Sins)
  Percent Control: 35%
EGFR(L858R)
  Percent Control: 23%
EGFR(L858R,T790M)
  Percent Control: 30%
EGFR(L861Q)
  Percent Control: 41%
EGFR(S752-I759del)
  Percent Control: 41%
EGFR(T790M)
  Percent Control: 53%
EGFR
  Percent Control: 30%
EIF2AK1
  Percent Control: 100%
EPHA1
  Percent Control: 100%
EPHA2
  Percent Control: 96%
EPHA3
  Percent Control: 93%
EPHA4
  Percent Control: 100%
EPHA5
  Percent Control: 100%
EPHA6
  Percent Control: 100%
EPHA7
  Percent Control: 91%
EPHA8
  Percent Control: 79%
EPHB1
  Percent Control: 81%

## O=C(Nc1n[nH]c2nc(-c3ccc(O)cc3)c(Br)cc12)C1CC1 [SB-725317]
EGFR(G719S)
  Percent Control: 100%
[1]
  Percent Control: 76%
[2]
  Percent Control: 99%
EGFR(L747-T751del,Sins)
  Percent Control: 100%
EGFR(L858R)
  Percent Control: 96%
EGFR(L858R,T790M)
  Percent Control: 100%
EGFR(L861Q)
  Percent Control: 100%
EGFR(S752-I759del)
  Percent Control: 82%
EGFR(T790M)
  Percent Control: 96%
EGFR
  Percent Control: 100%
EIF2AK1
  Percent Control: 14%
EPHA1
  Percent Control: 82%
EPHA2
  Percent Control: 100%
EPHA3
  Percent Control: 85%
EPHA4
  Percent Control: 86%
EPHA5
  Percent Control: 100%
EPHA6
  Percent Control: 100%
EPHA7
  Percent Control: 100%
EPHA8
  Percent Control: 100%
EPHB1
  Percent Control: 100%

## Cl.O=C(O[C@H]1CN[C@H](C#Cc2cc3ncnc(Nc4ccc5c(cnn5Cc5ccccc5)c4)c3s2)C1)N1CCOCC1 [GSK200398A]
EGFR(G719S)
  Percent Control: 2%
[1]
  Percent Control: 66%
[2]
  Percent Control: 20%
EGFR(L747-T751del,Sins)
  Percent Control: 24%
EGFR(L858R)
  Percent Control: 9.2%
EGFR(L858R,T790M)
  Percent Control: 87%
EGFR(L861Q)
  Percent Control: 0.3%
EGFR(S752-I759del)
  Percent Control: 3.1%
EGFR(T790M)
  Percent Control: 44%
EGFR
  Percent Control: 25%
EIF2AK1
  Percent Control: 100%
EPHA1
  Percent Control: 87%
EPHA2
  Percent Control: 96%
EPHA3
  Percent Control: 94%
EPHA4
  Percent Control: 96%
EPHA5
  Percent Control: 100%
EPHA6
  Percent Control: 95%
EPHA7
  Percent Control: 100%
EPHA8
  Percent Control: 100%
EPHB1
  Percent Control: 100%

## COc1cc(C=NNc2ncnc3c2cnn3-c2ccccc2)ccc1O [GW513184X]
EGFR(G719S)
  Percent Control: 44%
[1]
  Percent Control: 46%
[2]
  Percent Control: 33%
EGFR(L747-T751del,Sins)
  Percent Control: 64%
EGFR(L858R)
  Percent Control: 96%
EGFR(L858R,T790M)
  Percent Control: 76%
EGFR(L861Q)
  Percent Control: 62%
EGFR(S752-I759del)
  Percent Control: 64%
EGFR(T790M)
  Percent Control: 82%
EGFR
  Percent Control: 100%
EIF2AK1
  Percent Control: 100%
EPHA1
  Percent Control: 100%
EPHA2
  Percent Control: 100%
EPHA3
  Percent Control: 100%
EPHA4
  Percent Control: 100%
EPHA5
  Percent Control: 83%
EPHA6
  Percent Control: 100%
EPHA7
  Percent Control: 90%
EPHA8
  Percent Control: 94%
EPHB1
  Percent Control: 99%
